# Source: paper PMC5540273 (PLoS ONE, 2017)
# System: T1, IKK-alpha
# T1 construct: gene CHUK
# Settings: concentration: 1 μM,replicates: in singlicate; n = 1
# 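Further: KINOMEscan kinase panel screen.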
row,SMILES,%Inh
1,Cn1ccc2ncnc(Oc3ccc(NC(=O)Nc4cnn(C(C)(C)C)c4)c(Cl)c3)c21,29%
2,COc1cc2ncn(-c3cc(OCC4CCCCC4)c(C(N)=O)s3)c2cc1OC [GSK204559],0%
3,COc1cccc(CNC(=O)NC2CCN(c3ccnc(Nc4cc(OC)c(OC)c(OC)c4)n3)C2)c1 (stereo not shown) [GSK1379765],21%
4,Cn1ccc2ncnc(Oc3ccc(NC(=O)Nc4cccc(C(F)(F)F)c4)c(F)c3)c21,44%
5,CNC(=O)c1ccccc1Nc1nc(Nc2cccc(CS(C)(=O)=O)c2)ncc1C.O=CO [GSK1520489],61%
6,C[C@@H](Oc1cc(-n2cnc3cc(-c4cnn(C)c4)ccc32)sc1C(N)=O)c1ccccc1Cl [GSK580432],0%
7,COc1cc(Nc2nccc(N3CCC(NC(=O)c4cccc(C#N)c4)C3)n2)cc(OC)c1OC (stereo not shown) [GSK1379751],19%
8,Cc1ccn2nc(-c3ccc(F)cc3)c(-c3ccncc3)c2c1.Cl [GW457859],0%
9,CN1CCN(CCNc2nc3cc(Oc4ccc(NC(=O)Nc5cc(C(F)(F)F)ccc5F)cc4)ccc3[nH]2)CC1.Cl.Cl [GW768504],0%
10,NC(=O)c1ccc(-c2cc3ncnc(SCC(=O)O)c3s2)cc1,0%
11,CC(=O)c1c(-c2ccncc2)[nH]c(-c2ccncc2)c1C [GW493036],35%
12,O=C(Nc1cccc(C(F)(F)F)c1)c1cccc(Oc2ccc3nccn3n2)c1,0%
13,CC(=O)Nc1nc2cnc(Nc3cc(NC(=O)c4cccc(CC(C)(C)C#N)c4)ccc3C)nc2s1,0%
14,COc1ccc(Nc2nccc(N3CCC(NC(=O)c4cccc(C#N)c4)C3)n2)cc1 (stereo not shown) [GSK1379730],0%
15,Cl.c1ccc(Oc2ccc(Nc3ccnc4cc(-c5ccc(CN6CCNCC6)o5)ccc34)cc2)nc1 [GW567142],0%
16,O=C(Nc1ccc(Oc2ccc3nc(NC(=O)C4CC4)cn3n2)c(F)c1)c1cccn(-c2ccccc2)c1=O,0%
17,Cl.Cl.NC[C@H](CC1CCCCC1)NC(=O)c1ccc(-c2ccnc3[nH]ccc23)s1 [GSK1581428],31%

row,SMILES,%Inh
1,COC(=O)Nc1nc2cc(Oc3ccc(NC(=O)Nc4cc(C(F)(F)F)ccc4Cl)cc3)ccc2[nH]1.Cl [GW697465],35%
2,CC(C(=O)NC1CCN(c2ccnc(Nc3ccc(F)cc3)n2)C1)c1ccc(Cl)cc1 (stereo not shown) [GSK1379713],0%
3,O=C(NCC1CC1)c1ccc(-c2cc(C(=O)NC3CC3)ccc2F)cc1 [GW810445],0%
4,CCN1CCN(CCCC(=O)Nc2n[nH]c3nc(-c4ccc(O)cc4)c(Br)cc23)CC1 [SB-731579],0%
5,Cc1nnc(-c2ccc3occ(-c4ccc(S(C)=O)cc4)c3n2)o1 (stereo not shown),0%
6,CC(C)S(=O)(=O)N1CCN(Cc2ccc3c(c2)nc(NC(=O)c2ccsc2)n3C[C@H](O)c2ccccc2)CC1 [GW635815],20%
7,Cn1ccc2ncnc(Oc3ccc(NC(=O)Nc4cccc(C(F)(F)F)c4)c(Cl)c3)c21,53%
8,Cn1ccc2ncnc(Oc3ccc(NC(=O)Nc4ccnc(C(F)(F)F)c4)c(Cl)c3)c21,46%
9,Cc1cccc2c(-c3ccncc3)c(-c3ccc(F)cc3)nn12.Cl [GW461487],0%
10,Cc1ccc2c(-c3ccnc(Nc4ccc(C(F)(F)F)cc4)n3)cnn2n1 [GW819776],38%
11,Cc1n[nH]c2cc(Nc3ccnc(Nc4cccc(CN5CCOCC5)c4)n3)ccc12 [GW682569],0%
12,CCn1c(-c2nonc2N)nc2cncc(Br)c21 [SB-738004],12%
13,CN1CCN(CCCNc2nccc(-c3c(-c4ccc(F)cc4)nn4cc(C(N)=O)ccc34)n2)CC1 [GW622475],0%
14,Nc1nccc(-c2ccc3c(N)n[nH]c3c2)n1 [GSK1034945],76%
15,Cc1ccc(C(=O)Nc2ccc(Oc3ccc4nc(NC(=O)C5CC5)cn4c3)c(F)c2)c(=O)n1-c1ccccc1,61%
16,Cn1ccc2ncnc(Oc3ccc(NC(=O)Nc4cncc(C(F)(F)F)c4)c(Cl)c3)c21,0%
17,NC(=O)Nc1sc(-c2ccc(F)cc2)cc1C(N)=O [GW789449],78%
